PubChem BioAssay (Tox21)
“And” between values parts separate entries of the source, which are not always exact repeats. Equal entries are not always repeated. Records with an inconclusive call do not appear. The source made the active and inactive calls. Unless noted, the call rests on the fitted dose curve; in most records, active means well fitted curve in the direction sought with a large enough effect in the repeat runs; inconclusive means weak or mixed curves; inactive means no such curve, though single readings can be large; an effect the other way counts as inactive or inconclusive.

Columns and labels:
[1] = Caspase-3/7 induction in CHO-K1 cells by small molecules, qHTS cell viability counter screen (AID 1346979); further: nearly all actives have a fitted effect of over 35% in size; further: potency means the concentration at half of the fitted maximal effect
Summary of the method: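 Cytotoxicity counter screen: CellTiter-Fluor added to compound-treated wild-type CHO-K1 cells at 16 h (37C, 5% CO2), fluorescence measured 1 h later; same wells as caspase-3/7 measurement.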

[2] = Caspase-3/7 induction in CHO-K1 cells by small molecules, qHTS assay (AID 1346980); further: nearly all actives have a fitted effect of over 15% in size; further: potency means the concentration at half of the fitted maximal effect
Summary of the method: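 Wild-type CHO-K1 cells exposed to compounds for 17hr at 37 C, 5% CO2. Caspase-3/7 activity then measured by Caspase-Glo 3/7 luminescence after 30min at room temperature.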

[3] = Caspase-3/7 induction in HepG2 cells by small molecules, qHTS cell viability counter screen (AID 1346981); further: nearly all actives have a fitted effect of over 30% in size; further: potency means the concentration at half of the fitted maximal effect
Summary of the method: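 Wild-type HepG2 cells (2,000/well) were allowed to settle for 5 hr at 37 C, 5% CO2, then dosed with compounds in DMSO by pin transfer. After 16 hr at 37 C, CellTiter-Fluor was added and fluorescence read 1 hr later.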

[4] = molecular target: Nuclear receptor subfamily 1 group I member 2 (Homo sapiens) (UniProt O75469); assay: Human pregnane X receptor (PXR) small molecule agonists, qHTS assay (AID 1346982); further: nearly all actives have a fitted effect of over 35% in size; further: potency means the concentration at half of the fitted maximal effect
Summary of the method: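 PXR-Luc HepG2 cells (CYP3A4 promoter-driven luciferase) were seeded in medium with 5% charcoal-stripped FBS, left 5 hr at 37 C, then exposed to compounds in DMSO for 24 hr. Luminescence was read after ONE-Glo addition.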

[5] = molecular target: Acetylcholinesterase (Homo sapiens) (UniProt P22303); assay: Acetylcholinesterase (AChE) small molecule antagonists: colormetric cell-based qHTS assay (AID 1347395; calls by dose curve; further: nearly all actives have a fitted effect of over 30% in size; further: potency means the concentration at half of the fitted maximal effect)
Summary of the method: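 Colorimetric readout: DTNB quantifies thiocholine from acetylthiocholine hydrolysed by endogenous AChE of SH-SY5Y cells (2,000/well, plated overnight). Compound pretreatment 30 min, substrate incubation 90 min, both 37 C.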

[6] = molecular target: Acetylcholinesterase (Homo sapiens) (UniProt P22303); assay: Acetylcholinesterase (AChE) small molecule antagonists: enzyme-based qHTS assay (AID 1347397; calls by dose curve; further: nearly all actives have a fitted effect of over 55% in size); conditions: Potency: AChE enzyme activity inhibition
Summary of the method: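 Recombinant human AChE (50 mU/mL) preincubated with compound 30 min at room temperature; acetylthiocholine plus DTNB then added, and thiocholine formation read colorimetrically after 10 min at room temperature. DMSO served as vehicle control.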

[7] = molecular target: Acetylcholinesterase (Homo sapiens) (UniProt P22303); assay: Acetylcholinesterase (AChE) small molecule antagonists: fluorescence cell-based qHTS assay (AID 1347398; calls by dose curve; further: nearly all actives have a fitted effect of over 50% in size; further: potency means the concentration at half of the fitted maximal effect); conditions: Potency: AChE activity
Summary of the method: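 SH-SY5Y cells (2000/well), attached overnight, incubated with compound 30 min at 37 C. Acetylthiocholine plus Thiolite Green then added for 40 min at room temperature. Thiocholine fluorescence (Ex/Em 490/520 nm) reports cellular AChE activity.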

[8] = molecular target: Acetylcholinesterase (Homo sapiens) (UniProt P22303); assay: Acetylcholinesterase (AChE) small molecule antagonists: enzyme-based qHTS assay with human liver microsomes (AID 1347399; calls by dose curve; further: nearly all actives have a fitted effect of over 60% in size); conditions: Potency: qHTS inhibition
Summary of the method: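 Recombinant human AChE (50 mU/mL in the enzyme mix) and human liver microsomes (0.25 mg/mL final) were preincubated with compound and NADPH (0.25 mg/mL final) for 30 min at 37 C. Acetylthiocholine/DTNB was then added; thiocholine was read colorimetrically after 10 min at room temperature.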

[9] = molecular target: Cytochrome P450 2D6 (Homo sapiens) (UniProt P10635); assay: Cytochrome P450 Family 2 Subfamily D Member 6 (CYP2D6) small molecule antagonists: luciferase reporter qHTS assay (AID 1671196); further: nearly all actives have a fitted effect of over 50% in size; further: potency means the concentration at half of the fitted maximal effect
Summary of the method: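 CYP2D6 enzyme–substrate mix was held with compound for 10 min at room temperature, then NADPH regeneration solution was added and the reaction ran 1 h at room temperature. Luciferin product was detected by luminescence after 20 min with detection reagent.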

[10] = molecular target: Cytochrome P450 2C19 (Homo sapiens) (UniProt P33261); assay: Cytochrome P450 Family 2 Subfamily C Member 19 (CYP2C19) small molecule antagonists: luciferase reporter qHTS assay (AID 1671197); further: nearly all actives have a fitted effect of over 65% in size; further: potency means the concentration at half of the fitted maximal effect
Summary of the method: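 Enzyme-substrate mix with proluciferin substrate (P450-Glo CYP2C19 system) preincubated with compounds 10 min at room temperature; NADPH regeneration solution added, 37C for 1 h; detection reagent stops reaction, luminescence read after 20 min. Ketoconazole positive control.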

[11] = molecular target: Cytochrome P450 2C9 (Homo sapiens) (UniProt P11712); assay: Cytochrome P450 Family 2 Subfamily C Member 9 (CYP2C9) small molecule antagonists: luciferase reporter qHTS assay (AID 1671198); further: nearly all actives have a fitted effect of over 50% in size; further: potency means the concentration at half of the fitted maximal effect
Summary of the method: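 P450-Glo proluciferin substrate with CYP2C9 enzyme; 10 min RT preincubation, then NADPH regeneration 1 h at 37C; luciferin detection reagent 20 min RT, luminescence in relative luminescence units.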

[12] = molecular target: Cytochrome P450 1A2 (Homo sapiens) (UniProt P05177); assay: Cytochrome P450 Family 1 Subfamily A Member 2 (CYP1A2) small molecule antagonists: luciferase reporter qHTS assay (AID 1671199); further: nearly all actives have a fitted effect of over 50% in size; further: potency means the concentration at half of the fitted maximal effect
Summary of the method: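 Human CYP1A2 activity measured with a P450-Glo proluciferin substrate; compounds in DMSO preincubated 10 min at room temperature with enzyme-substrate mix, then NADPH regeneration system added for 1 h. Luciferin detection reagent, 20 min, luminescence read.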

[13] = molecular target: Cytochrome P450 3A4 (Homo sapiens) (UniProt P08684); assay: Cytochrome P450 Family 3 Subfamily A Member 4 (CYP3A4) small molecule antagonists: luciferase reporter qHTS assay (AID 1671201); further: nearly all actives have a fitted effect of over 50% in size; further: potency means the concentration at half of the fitted maximal effect
Summary of the method: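 Recombinant human CYP3A4 converts a proluciferin substrate to luciferin over 1 h at room temperature after NADPH regeneration solution is added (compound preincubated 10 min); detection reagent stops reaction, luminescence read 20 min later as relative units.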

[14] = molecular target: Voltage-gated inwardly rectifying potassium channel KCNH2 (Homo sapiens) (UniProt Q12809); assay: Human Ether-a-go-go-Related Gene (hERG) channel small molecule antagonists: fluorescence cell-based qHTS assay (AID 1671200); further: nearly all actives have a fitted effect of over 50% in size; further: potency means the concentration at half of the fitted maximal effect
Summary of the method: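 Thallium flux as potassium surrogate: FluxOR II dye loaded 1 h at room temperature into hERG-expressing U2OS cells, then stimulus buffer added after 10 min. Kinetic 480 nm excitation/540 nm emission read, 2 min.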

[15] = Caspase-3/7 induction in HepG2 cells by small molecules, qHTS assay (AID 1346978); further: nearly all actives have a fitted effect of over 15% in size; further: potency means the concentration at half of the fitted maximal effect
Summary of the method: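 Wild-type HepG2 cells, 2,000/well, settled 5 hr at 37 C and 5% CO2, then compound-treated for 17 hr; caspase-3/7 activity read by luminescent Caspase-Glo 3/7 after 30 min at room temperature.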

[16] = molecular target: Nuclear receptor subfamily 1 group I member 2 (Rattus norvegicus) (UniProt Q9R1A7); assay: Rat pregnane X receptor (rPXR) activation by small molecules, qHTS assay (AID 1346983); conditions: rPXR luciferase reporter cells, One-Glo luminescence, 24 h; max activation: stronger effect = higher value; further: nearly all actives have a fitted effect of over 20% in size
Summary of the method: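 Cell-based rPXR activation assay: rPXR cells, 2,000 per well, rested 5hr at 37 C, then exposed to compounds in DMSO for 24 hr at 37 C. Luciferase activity read by One-Glo luminescence after 30 min at room temperature.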

[17] = molecular target: Nuclear receptor subfamily 1 group I member 2 (Homo sapiens) (UniProt O75469); assay: CYP3A4 induction through human pregnane X receptor (PXR) by small molecules, qHTS assay (AID 1346984); further: nearly all actives have a fitted effect of over 40% in size
Summary of the method: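 DPX-2 cells (HepG2 co-transfected with PXR and CYP3A4 promoter-luciferase) treated with compounds 24 h at 37C; luciferin-IPA CYP3A4 substrate 3uM final added for 3 h, then One-Glo; luminescence read. qHTS format.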

[18] = molecular target: Nuclear receptor subfamily 1 group I member 2 (Homo sapiens) (UniProt O75469); assay: Human pregnane X receptor (PXR) activation by small molecules, qHTS assay (AID 1346985); further: nearly all actives have a fitted effect of over 40% in size
Summary of the method: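 DPX-2 cells (HepG2 co-transfected with a PXR response element and a CYP3A4-promoter luciferase construct) were seeded at 2,000 per well, rested 5 hr at 37C, then exposed to DMSO-dissolved compounds for 24 hr. Activation was read as luciferase luminescence.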
On the % scale 0 is the no-effect control and ±100 the full control effect.

Chain of Cytochrome P450 2D6 (Homo sapiens) (P10635 whole entry, looked up): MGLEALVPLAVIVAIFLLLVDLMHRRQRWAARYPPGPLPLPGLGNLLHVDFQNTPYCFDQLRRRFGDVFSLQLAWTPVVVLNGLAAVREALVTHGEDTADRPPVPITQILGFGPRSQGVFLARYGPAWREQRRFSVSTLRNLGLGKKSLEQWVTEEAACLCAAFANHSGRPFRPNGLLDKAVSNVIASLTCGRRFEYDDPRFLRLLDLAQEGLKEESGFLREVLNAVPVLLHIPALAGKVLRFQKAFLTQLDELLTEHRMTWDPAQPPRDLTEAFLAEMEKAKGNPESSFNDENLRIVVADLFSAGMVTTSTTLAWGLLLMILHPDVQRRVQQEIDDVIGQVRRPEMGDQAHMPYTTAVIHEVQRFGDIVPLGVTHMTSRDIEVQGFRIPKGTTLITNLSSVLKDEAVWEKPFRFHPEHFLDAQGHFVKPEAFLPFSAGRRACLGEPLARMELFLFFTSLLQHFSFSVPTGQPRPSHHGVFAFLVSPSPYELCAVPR
Chain of Acetylcholinesterase (Homo sapiens) (P22303 whole entry, looked up): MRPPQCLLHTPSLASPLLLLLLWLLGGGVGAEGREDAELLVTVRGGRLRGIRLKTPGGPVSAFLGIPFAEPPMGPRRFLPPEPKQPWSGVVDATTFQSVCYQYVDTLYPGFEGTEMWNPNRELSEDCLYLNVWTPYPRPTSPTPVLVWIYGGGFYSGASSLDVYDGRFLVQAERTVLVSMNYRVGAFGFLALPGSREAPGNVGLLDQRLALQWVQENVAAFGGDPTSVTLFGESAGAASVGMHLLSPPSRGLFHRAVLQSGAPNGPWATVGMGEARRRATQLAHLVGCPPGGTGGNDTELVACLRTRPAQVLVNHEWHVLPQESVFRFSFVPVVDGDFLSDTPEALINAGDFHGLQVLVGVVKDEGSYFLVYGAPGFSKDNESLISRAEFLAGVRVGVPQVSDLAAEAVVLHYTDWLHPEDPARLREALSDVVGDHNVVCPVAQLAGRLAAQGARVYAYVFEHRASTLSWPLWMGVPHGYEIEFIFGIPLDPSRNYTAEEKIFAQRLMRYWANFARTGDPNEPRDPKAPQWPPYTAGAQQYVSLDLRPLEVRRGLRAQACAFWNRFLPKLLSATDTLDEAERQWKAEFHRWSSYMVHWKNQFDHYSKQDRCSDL
Chain of Voltage-gated inwardly rectifying potassium channel KCNH2 (Homo sapiens) (Q12809 whole entry, looked up): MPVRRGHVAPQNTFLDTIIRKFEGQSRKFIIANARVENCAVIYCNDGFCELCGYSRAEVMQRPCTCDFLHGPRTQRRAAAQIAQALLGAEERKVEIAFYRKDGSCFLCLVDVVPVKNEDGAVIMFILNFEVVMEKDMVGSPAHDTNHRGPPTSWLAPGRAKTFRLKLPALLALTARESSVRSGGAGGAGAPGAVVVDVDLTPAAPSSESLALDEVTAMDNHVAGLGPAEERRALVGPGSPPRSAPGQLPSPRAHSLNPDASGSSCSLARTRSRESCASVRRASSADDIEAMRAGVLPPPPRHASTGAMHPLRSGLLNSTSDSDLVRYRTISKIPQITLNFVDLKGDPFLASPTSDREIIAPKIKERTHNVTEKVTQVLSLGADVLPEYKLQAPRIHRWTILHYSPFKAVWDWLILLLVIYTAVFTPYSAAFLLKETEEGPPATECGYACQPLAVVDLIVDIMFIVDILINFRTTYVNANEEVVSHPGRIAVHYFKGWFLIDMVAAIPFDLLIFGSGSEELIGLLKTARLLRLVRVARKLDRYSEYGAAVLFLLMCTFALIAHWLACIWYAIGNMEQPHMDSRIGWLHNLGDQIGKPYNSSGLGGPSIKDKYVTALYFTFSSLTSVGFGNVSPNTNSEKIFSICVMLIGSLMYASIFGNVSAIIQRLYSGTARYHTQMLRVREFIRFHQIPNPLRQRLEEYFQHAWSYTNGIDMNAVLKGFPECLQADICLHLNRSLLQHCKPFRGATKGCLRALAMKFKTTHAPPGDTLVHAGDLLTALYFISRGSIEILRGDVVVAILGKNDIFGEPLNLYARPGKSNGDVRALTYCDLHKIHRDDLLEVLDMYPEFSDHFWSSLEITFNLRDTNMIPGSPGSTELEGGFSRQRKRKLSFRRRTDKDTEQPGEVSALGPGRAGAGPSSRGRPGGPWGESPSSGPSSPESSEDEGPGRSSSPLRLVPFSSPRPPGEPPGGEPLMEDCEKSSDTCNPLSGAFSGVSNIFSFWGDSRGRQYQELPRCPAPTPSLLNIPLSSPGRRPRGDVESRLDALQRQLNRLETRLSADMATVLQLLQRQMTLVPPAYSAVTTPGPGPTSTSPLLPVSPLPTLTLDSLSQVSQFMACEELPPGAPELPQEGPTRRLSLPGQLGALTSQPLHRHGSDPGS
Chain of Cytochrome P450 2C19 (Homo sapiens) (P33261 whole entry, looked up): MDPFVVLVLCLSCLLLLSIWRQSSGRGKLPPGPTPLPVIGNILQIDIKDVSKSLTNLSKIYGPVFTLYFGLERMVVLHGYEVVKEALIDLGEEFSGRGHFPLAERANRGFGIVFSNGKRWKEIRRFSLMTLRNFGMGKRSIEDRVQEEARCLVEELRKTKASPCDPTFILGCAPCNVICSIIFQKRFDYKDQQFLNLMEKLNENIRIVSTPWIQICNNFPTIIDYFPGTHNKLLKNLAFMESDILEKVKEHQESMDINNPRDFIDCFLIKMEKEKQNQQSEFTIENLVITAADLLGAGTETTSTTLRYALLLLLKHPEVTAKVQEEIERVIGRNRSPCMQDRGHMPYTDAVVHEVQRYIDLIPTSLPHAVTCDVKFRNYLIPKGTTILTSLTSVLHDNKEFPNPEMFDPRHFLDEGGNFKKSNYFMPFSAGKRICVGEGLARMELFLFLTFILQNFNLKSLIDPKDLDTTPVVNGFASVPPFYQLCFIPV
Chain of Cytochrome P450 2C9 (Homo sapiens) (P11712 whole entry, looked up): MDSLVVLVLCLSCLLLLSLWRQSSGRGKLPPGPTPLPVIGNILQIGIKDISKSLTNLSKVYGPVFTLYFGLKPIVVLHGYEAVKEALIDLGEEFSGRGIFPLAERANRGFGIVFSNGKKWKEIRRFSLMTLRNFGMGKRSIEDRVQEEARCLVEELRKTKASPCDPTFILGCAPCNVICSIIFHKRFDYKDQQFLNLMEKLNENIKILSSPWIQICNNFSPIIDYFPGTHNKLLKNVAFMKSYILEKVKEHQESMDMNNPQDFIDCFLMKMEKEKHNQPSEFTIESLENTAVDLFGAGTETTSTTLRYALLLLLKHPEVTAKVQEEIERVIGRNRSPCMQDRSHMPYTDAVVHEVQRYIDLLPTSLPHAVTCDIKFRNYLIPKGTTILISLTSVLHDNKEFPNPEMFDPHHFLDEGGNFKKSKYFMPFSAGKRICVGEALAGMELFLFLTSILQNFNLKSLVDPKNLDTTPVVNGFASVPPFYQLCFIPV
Chain of Nuclear receptor subfamily 1 group I member 2 (Homo sapiens) (O75469 whole entry, looked up): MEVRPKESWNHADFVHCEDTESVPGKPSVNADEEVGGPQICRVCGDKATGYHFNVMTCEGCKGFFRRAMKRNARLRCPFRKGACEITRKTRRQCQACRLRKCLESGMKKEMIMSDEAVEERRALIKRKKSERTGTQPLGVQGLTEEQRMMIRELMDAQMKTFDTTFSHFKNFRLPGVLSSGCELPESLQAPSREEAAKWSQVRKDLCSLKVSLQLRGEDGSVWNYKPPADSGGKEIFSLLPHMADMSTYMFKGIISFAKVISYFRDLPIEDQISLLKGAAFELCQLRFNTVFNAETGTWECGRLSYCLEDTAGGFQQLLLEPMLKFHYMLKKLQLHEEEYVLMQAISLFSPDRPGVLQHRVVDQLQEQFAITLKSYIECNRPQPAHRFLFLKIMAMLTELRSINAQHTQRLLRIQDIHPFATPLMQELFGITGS
Chain of Cytochrome P450 3A4 (Homo sapiens) (P08684 whole entry, looked up): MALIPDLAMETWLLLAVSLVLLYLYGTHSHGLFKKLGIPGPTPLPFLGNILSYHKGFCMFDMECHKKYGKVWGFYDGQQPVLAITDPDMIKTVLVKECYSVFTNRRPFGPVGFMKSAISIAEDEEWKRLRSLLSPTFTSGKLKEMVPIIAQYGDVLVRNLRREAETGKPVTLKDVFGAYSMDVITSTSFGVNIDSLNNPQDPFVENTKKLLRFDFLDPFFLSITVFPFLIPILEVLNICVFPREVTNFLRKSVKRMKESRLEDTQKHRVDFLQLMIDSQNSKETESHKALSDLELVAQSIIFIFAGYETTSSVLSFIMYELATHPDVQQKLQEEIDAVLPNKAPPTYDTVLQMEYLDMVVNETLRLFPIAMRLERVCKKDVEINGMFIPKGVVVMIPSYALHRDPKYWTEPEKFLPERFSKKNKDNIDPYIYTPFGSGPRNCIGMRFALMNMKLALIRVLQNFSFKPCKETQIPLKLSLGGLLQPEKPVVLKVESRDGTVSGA
Chain of Cytochrome P450 1A2 (Homo sapiens) (P05177 whole entry, looked up): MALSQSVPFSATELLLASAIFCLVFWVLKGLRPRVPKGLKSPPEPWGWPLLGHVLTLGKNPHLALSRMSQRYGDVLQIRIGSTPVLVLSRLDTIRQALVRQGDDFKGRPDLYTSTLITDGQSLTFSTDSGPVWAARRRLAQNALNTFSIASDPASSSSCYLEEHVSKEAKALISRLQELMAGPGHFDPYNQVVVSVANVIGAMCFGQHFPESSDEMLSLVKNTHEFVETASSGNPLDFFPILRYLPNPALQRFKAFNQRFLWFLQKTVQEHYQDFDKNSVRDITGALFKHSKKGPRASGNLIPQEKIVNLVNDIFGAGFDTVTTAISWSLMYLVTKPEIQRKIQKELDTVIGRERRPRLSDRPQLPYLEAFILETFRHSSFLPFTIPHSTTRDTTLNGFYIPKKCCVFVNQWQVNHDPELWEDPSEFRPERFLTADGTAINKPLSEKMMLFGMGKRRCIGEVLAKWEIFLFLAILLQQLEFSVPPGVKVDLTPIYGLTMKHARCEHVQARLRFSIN

CC1(c2ccc(Oc3ccccc3)cc2)OC(=O)N(Nc2ccccc2)C1=O (configuration not stated)
inactive: Potency [2] | Potency [5] | Potency [6] | Potency [7] | Potency [8] | Potency [9]
active: Potency [1] 6.9 µM | Potency [3] 27.5 µM | Potency [4] 21.8 µM | Potency [10] 12.7 µM | Potency [11] 8.99 µM | Potency [12] 35.8 µM | Potency [13] 11.3 µM

C[C@]12CC[C@H]3[C@@H](CCC4=CC(=O)CC[C@@]43C)[C@@H]1CC[C@@H]2O
inactive: Potency [1] | Potency [2] | Potency [3] | Potency [5] | Potency [7] | Potency [8] | Potency [9] | Potency [10] | Potency [13]
active: Potency [4] 27.1 µM

CC(O)C#N (configuration not stated)
inactive: Potency [1] | Potency [2] | Potency [3] | Potency [4] | Potency [5] | Potency [6] | Potency [7] | Potency [8] | Potency [9] | Potency [10] | Potency [11] | Potency [12] | Potency [14] | Potency [13]

OC(c1ccc(Cl)cc1)(c1ccc(Cl)cc1)C(Cl)(Cl)Cl
active: Potency [4] 24.3 µM | Potency [9] 31.7 µM | Potency [10] 0.0564 µM | Potency [11] 5.03 µM | Potency [12] 14.2 µM | Potency [14] 24.5 µM
inactive: Potency [15] | Potency [3] | Potency [5] | Potency [6] | Potency [7] | Potency [8] | Potency [13]

CC(C)CC(C)(c1ccc(O)cc1)c1ccc(O)cc1
inactive: Potency [2] | Potency [5] | Potency [7] | Potency [8] | Potency [9] | Potency [12]
active: Potency [1] 61.3 µM and 61.1 µM | Potency [3] 68.7 µM and 61.1 µM | Potency [4] 8.65 µM and 13.7 µM | Potency [10] 35.7 µM and 22.4 µM | Potency [11] 28.3 µM and 17.8 µM | Potency [13] 17.9 µM and 31.7 µM

CCOC(=O)CC(=O)CCl
inactive: Potency [15] | Potency [4] | Potency [5] | Potency [6] | Potency [7] | Potency [8] | Potency [9] | Potency [10] | Potency [11] | Potency [14]

Oc1ccc2ccc3cccc4ccc1c2c34
inactive: Potency [1] | Potency [2] | Potency [3] | Potency [6] | Potency [7] | Potency [8] | Potency [9] | Potency [14]
active: Potency [4] 27.3 µM | Potency [10] 20 µM | Potency [12] 0.894 µM | Potency [13] 31.7 µM

CC(=O)c1cc(C(C)(C)C)cc2c1CCC2(C)C
inactive: Potency [1] | Potency [2] | Potency [3] | Potency [4] | Potency [5] | Potency [6] | Potency [7] | Potency [8] | Potency [9] | Potency [10] | Potency [14] | Potency [13]
active: Potency [12] 31.7 µM

CC[C@H](C)[C@H]1O[C@]2(C=C[C@@H]1C)C[C@@H]1C[C@@H](C/C=C(\C)[C@@H](O[C@H]3C[C@H](OC)[C@@H](O[C@H]4C[C@H](OC)[C@@H](O)[C@H](C)O4)[C@H](C)O3)[C@@H](C)/C=C/C=C3\CO[C@@H]4[C@H](O)C(C)=C[C@@H](C(=O)O1)[C@]34O)O2
inactive: Potency [2] | Potency [4] | max activation [16] -15.3% | Potency [17] | Potency [18] | Potency [5] | Potency [6] | Potency [7] | Potency [8] | Potency [14]
active: Potency [1] 14.4 µM | Potency [3] 25.6 µM | Potency [9] 33.3 µM | Potency [10] 21 µM | Potency [11] 10.5 µM | Potency [12] 33.3 µM | Potency [13] 9.39 µM

COS(=O)(=O)c1ccc(C)cc1
inactive: Potency [1] | Potency [2] | Potency [3] | Potency [4] | Potency [5] | Potency [7] | Potency [8] | Potency [9] | Potency [10] | Potency [11] | Potency [12] | Potency [14] | Potency [13]

Cc1cc(C(C)(C)c2cc(C)c(O)c(C)c2)cc(C)c1O
inactive: Potency [2] | Potency [5] | Potency [6] | Potency [7] | Potency [8] | Potency [14]
active: Potency [1] 59.1 µM | Potency [3] 52.7 µM | Potency [4] 33.2 µM | Potency [10] 1.22 µM | Potency [11] 3.07 µM | Potency [12] 38.6 µM

ClC(Cl)=C(c1ccc(Cl)cc1)c1ccc(Cl)cc1
inactive: Potency [1] | Potency [2] | Potency [3] | Potency [5] | Potency [6] | Potency [7] | Potency [8] | Potency [9] | Potency [13]
active: Potency [4] 62.6 µM and 48.6 µM | Potency [10] 409 nM and 710 nM | Potency [12] 5.78 µM and 5.64 µM | Potency [14] 39.9 µM and 49 µM

C1CCC2CCCCC2C1 (configuration not stated)
inactive: Potency [1] | Potency [2] | Potency [3] | Potency [4] | Potency [5] | Potency [6] | Potency [7] | Potency [8] | Potency [9] | Potency [10] | Potency [12] | Potency [14] | Potency [13]

c1ccc2cc3c(cc2c1)-c1cccc2cccc-3c12
active: Potency [15] 7.59 µM | Potency [4] 2.4 µM
inactive: Potency [3] | Potency [5] | Potency [6] | Potency [7] | Potency [8] | Potency [9] | Potency [10] | Potency [11] | Potency [14] | Potency [13]

CC(C)OC(=O)C(O)(c1ccc(Cl)cc1)c1ccc(Cl)cc1
active: Potency [4] 21.7 µM | Potency [9] 31.7 µM | Potency [10] 2 µM | Potency [11] 8.94 µM | Potency [14] 21.9 µM
inactive: Potency [15] | Potency [3] | Potency [7] | Potency [8] | Potency [13]

COc1cccc2c1C(=O)c1c(O)c3c(c(O)c1C2=O)C[C@@](O)(C(=O)CO)CC3OC1CC(N2CCOC(OC)C2)C(O)C(C)O1 (some centres not stated)
active: Potency [1] 9.44 µM | Potency [2] 0.168 µM | Potency [3] 16.8 µM | Potency [5] 12.3 µM | Potency [7] 11 µM | Potency [11] 4.36 µM
inactive: Potency [4] | Potency [8] | Potency [12] | Potency [14]
